MCF10A rerep – induces DNA re-replication in MCF 10a normal breast cells. Potency, µM (series often up to 46.1 µM), hits mostly activators. MCF 10A DNA re-replication, Hoechst nuclear intensity, 48 h. 350,000 tested, 2.9% active; further: nearly all actives have a fitted effect of over 50% in size
IL1B secr inh – inhibitors of inflammasome signaling (IL-1 beta secretion). THP-1 LPS/ATP IL-1B secretion, AlphaLISA, 16 h; active compounds read low. activity change, % at 57.5 µM. 360,000 tested, 4.7% active. AID 743279; in the data active means activity change below about -50%; inconclusive means mostly about -30% to -49%
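Secreted IL-1B measured by AlphaLISA bead assay after 16 h compound exposure of THP-1 cells; compounds (final up to 57.5 uM) added 1 h before LPS (250 ng/mL) and ATP (1.25 mM) stimulation; lower signal means less secretion.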
SW480 rerep – induces DNA re-replication in SW480 colon adenocarcinoma cells | 340,000 tested, 1.8% active | Potency, µM (doses to about 46.1 µM), hits mostly activators | SW480 DNA re-replication, Hoechst DNA content imaging, 48 h | AID 624297; further: nearly all actives have a fitted effect of over 55% in size
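Image-based DNA-content assay: after two days of treatment, nuclei were labelled with the DNA dye Hoechst and imaged, and hits were compounds raising the count of nuclei showing high fluorescence intensity.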
Chronic BCR inh – blocks chronic active B-cell receptor signaling; ABC-DLBCL IkBa-CBG/CBR reporter, luminescence ratio, 4 h; Potency, µM (top dose mostly 46.1 µM), hits mostly inhibitors; 340,000 tested, 0.05% active; active means well fitted inhibition curve with a large enough effect in the signal ratio, with a control signal flat, not every such curve was filed as active; inconclusive means small, poorly fitted or top-dose-only effect, or effect the other way, or a change in a side signal; the % refers to the signal ratio
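Compounds up to 46 uM were incubated four hours with TMD8 cells whose green CBG68 luciferase is fused to IkappaBalpha; red CBR luminescence normalised the signal, and concentration-effect curves were fitted to fusion, red and ratio data.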
TDP1 cell CPT – DT40-hTDP1 cell growth loss with CPT; chicken DT40 Tdp1-/-;hTDP1 cells + 20 nM CPT, ATP luminescence, 48 h; Potency, µM (doses to about 46.2 µM), usual class: inhibitors; 420,000 tested, 12% active; AID 686979; further: nearly all actives have a fitted effect of over 55% in size
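Chicken DT40 Tdp1-/- cells stably complemented with human TDP1 were seeded at 400 cells/well in medium containing 20 nM camptothecin, exposed to pin-transferred compounds, and grown at 37 °C for at least 48 hr. Viability was read as ATP luminescence.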
TDP1 cell noCPT – qHTS for Inhibitors of human tyrosyl-DNA phosphodiesterase 1 (TDP1): qHTS in cells in absence of CPT; DT40 Tdp1-/- hTDP1 cells, no CPT, ATP luminescence, 48 h; Potency, µM (highest dose often 46.2 µM), usual class: inhibitors; 420,000 tested, 15% active; further: nearly all actives have a fitted effect of over 55% in size
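A cellular qHTS used chicken DT40 cells lacking endogenous Tdp1 but carrying stably transfected human TDP1. Compounds were applied without camptothecin, and cell growth kinetics were judged by ATP-dependent luminescence after ≥48 hr.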
Of the large screens only hits and unclear results are named; the others gave an inactive call. Hits are enriched below; roughly 19% of the tested compounds scored in any of these assays. Unless noted, the call rests on the fitted dose curve; in most records, active means well fitted curve in the direction sought with a large enough effect; inconclusive means small, poorly fitted or top-dose-only effect, or another doubt; inactive means no such curve, though single readings can be large; an effect the other way counts as inactive or inconclusive.

CCS(=O)(=O)N1Cc2cc(C(=O)NCCOC)nc(-c3cccc(-c4ccncc4)c3)c2[C@H]1CCO	none (no result: MCF10A rerep, SW480 rerep, Chronic BCR inh)
COc1ccc(CCNc2oc(COc3ccccc3Cl)nc2C#N)cc1OC	MCF10A rerep inconclusive, Chronic BCR inh inconclusive, TDP1 cell CPT inconclusive, TDP1 cell noCPT inconclusive
CCOc1ccc(NC(=O)CN(C)C(=O)CCCc2nc3ccccc3c(=O)[nH]2)cc1OCC	none
Cc1c(C(=O)Nc2ccc(Cl)cc2)c2ccccn2c1C(=O)c1ccccc1	MCF10A rerep 25.9µM, SW480 rerep inconclusive, Chronic BCR inh inconclusive, TDP1 cell noCPT inconclusive
CC[C@]1(C(=O)OC)[C@H]2C(=O)N(C)C(=O)[C@H]2[C@H]2CN(C)C(=NC3CCCCC3)N21	none
CN(C)C(=O)c1ccc(NC(=O)c2cccc(S(=O)(=O)N3CCCCCC3)c2)cc1	TDP1 cell noCPT inconclusive
COC(=O)c1ccccc1-c1ccc(/C=N/Nc2nc(N3CCCC3)nc(N3CCCC3)n2)o1	MCF10A rerep inconclusive, IL1B secr inh -91, SW480 rerep inconclusive, Chronic BCR inh inconclusive, TDP1 cell CPT inconclusive, TDP1 cell noCPT 23µM
O=C(NC(Nc1nc2ccc([N+](=O)[O-])cc2s1)(C(F)(F)F)C(F)(F)F)c1ccccc1Cl	MCF10A rerep 20.6µM, IL1B secr inh -69.5, SW480 rerep inconclusive, Chronic BCR inh inconclusive, TDP1 cell CPT 0.326µM, TDP1 cell noCPT 0.184µM
COc1ccc(N2CCN(c3ncnc4sc(C(=O)NCC5CCCO5)c(C)c34)CC2)cc1 (stereo not drawn)	MCF10A rerep inconclusive, TDP1 cell CPT inconclusive, TDP1 cell noCPT 23.1µM
C/C(=N\Nc1ccc(Cl)c(C(=O)O)c1)c1cccc([N+](=O)[O-])c1	SW480 rerep inconclusive, Chronic BCR inh inconclusive
CN(CCC#N)C(=O)CSc1nnc(-c2c[nH]c3ccccc23)o1	none
O=C(CSc1nc2ccccc2c(=O)n1CCCN1CCOCC1)N1CCN(c2ccccc2)CC1	TDP1 cell noCPT inconclusive
O=[N+]([O-])c1ccc2nc(NS(=O)(=O)c3ccccc3[N+](=O)[O-])sc2c1	MCF10A rerep inconclusive
C=C1CC(COc2ccc3c(C)c(Cl)c(=O)oc3c2)(c2ccccc2)OC1=O (stereo not drawn)	MCF10A rerep 4.6µM, IL1B secr inh -100, SW480 rerep inconclusive, TDP1 cell CPT 1.6µM, TDP1 cell noCPT 1.6µM (no result: Chronic BCR inh)
COc1ccc(C2C=C(c3ccccc3)Nc3nc(NC(=O)/C=C/c4ccccc4)nn32)cc1 (stereo not drawn)	TDP1 cell CPT 9.2µM, TDP1 cell noCPT 7.3µM (no result: MCF10A rerep, IL1B secr inh, SW480 rerep, Chronic BCR inh)
Cc1ccc(/C=C2\SC(=S)N(CCCC(=O)NC3CCCC3)C2=O)cc1	Chronic BCR inh inconclusive, TDP1 cell noCPT 18.4µM
CC(=O)N1c2cc3ccccc3cc2N(C(C)=O)c2cc3ccccc3cc21	TDP1 cell CPT inconclusive (no result: Chronic BCR inh)
COc1ccc(C2CC(=O)Nc3c2c(C)nn3-c2nncc(-c3ccc(C)cc3)n2)c(OC)c1OC (stereo not drawn)	TDP1 cell CPT 11.6µM, TDP1 cell noCPT 6.51µM (no result: MCF10A rerep, IL1B secr inh, SW480 rerep, Chronic BCR inh)
O=C(CSc1nnc(COc2ccc(Cl)cc2)o1)N(c1ccccc1)C1CCS(=O)(=O)C1 (stereo not drawn)	TDP1 cell CPT inconclusive, TDP1 cell noCPT 13µM (no result: MCF10A rerep, SW480 rerep, Chronic BCR inh)
CC(C)C[C@@H](CNC(=O)OC(C)(C)C)NC(=O)c1nc[nH]c1C(=O)N[C@@H](CC(C)C)C(=O)CNC[C@H](CC(C)C)NC(=O)c1nc[nH]c1C(=O)N[C@@H](Cc1c[nH]c2ccccc12)C(=O)OC(C)(C)C	TDP1 cell CPT inconclusive, TDP1 cell noCPT 18µM
COc1cc(C(=O)O[C@H]2C/C(C)=C/CC[C@@]3(C)O[C@@H]3[C@H](O)[C@@H]2C(C)C)cc(OC)c1OC	TDP1 cell CPT 16.4µM, TDP1 cell noCPT 23.1µM
COc1cccc(C(=O)C2CCCN(C/C=C/c3ccccc3OC)C2)c1 (stereo not drawn)	MCF10A rerep inconclusive, TDP1 cell noCPT inconclusive
CC(Oc1ccc(Cl)cc1Cl)C(=O)NCCC1=CCCCC1 (stereo not drawn)	IL1B secr inh -57, TDP1 cell CPT inconclusive, TDP1 cell noCPT inconclusive
COc1ccc2sc(NC(=O)CC(C)C)nc2c1	Chronic BCR inh inconclusive, TDP1 cell CPT inconclusive

Compound activity deposited in PubChem BioAssay by National Center for Advancing Translational Sciences (NCATS).
